In article PMC5540273 (PLoS ONE, 2017):
Where two headings read alike, the source gives them in different places.

Tests used:
[1] = tested on: FGFR1; conditions: concentration: 1 μM, replicates: in singlicate; n = 1
[2] = tested on: FGFR2; conditions: concentration: 1 μM, replicates: in singlicate; n = 1
[3] = tested on: FGFR3; conditions: concentration: 1 μM, replicates: in singlicate; n = 1
[4] = tested on: FGFR4; conditions: concentration: 1 μM, replicates: in singlicate; n = 1
[5] = tested on: FGR; conditions: concentration: 1 μM, replicates: in singlicate; n = 1
[6] = tested on: FLT1; conditions: concentration: 1 μM, replicates: in singlicate; n = 1
[7] = tested on: FLT3-autoinhibited; conditions: concentration: 1 μM, replicates: in singlicate; n = 1
[8] = tested on: FLT3; conditions: concentration: 1 μM, replicates: in singlicate; n = 1
[9] = tested on: FLT4; conditions: concentration: 1 μM, replicates: in singlicate; n = 1
[10] = tested on: FRK; conditions: concentration: 1 μM, replicates: in singlicate; n = 1
[11] = tested on: FYN; conditions: concentration: 1 μM, replicates: in singlicate; n = 1
[12] = tested on: GAK; conditions: concentration: 1 μM, replicates: in singlicate; n = 1
[13] = tested on: T1, GCN2(Kin.Dom.2,S808G); conditions: concentration: 1 μM, replicates: in singlicate; n = 1
T1 construct: gene EIF2AK4

[14] = tested on: GRK1; conditions: concentration: 1 μM, replicates: in singlicate; n = 1
[15] = tested on: T2, GRK2; conditions: concentration: 1 μM, replicates: in singlicate; n = 1
T2 construct: gene ADRBK1

[16] = tested on: T3, GRK3; conditions: concentration: 1 μM, replicates: in singlicate; n = 1
T3 construct: gene ADRBK2

[17] = tested on: GRK4; conditions: concentration: 1 μM, replicates: in singlicate; n = 1
[18] = tested on: GRK7; conditions: concentration: 1 μM, replicates: in singlicate; n = 1
[19] = tested on: GSK3A; conditions: concentration: 1 μM, replicates: in singlicate; n = 1
[20] = tested on: GSK3B; conditions: n = 1
[21] = concentration: 1 μM, replicates: in singlicate
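Further: KINOMEscan kinase panel screen.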

In the case of `Cc1cc(-c2ccnc(Nc3cccc(C#N)c3)n2)cc(C)c1O` [GSK1440913], the “%Inh” value [1] is reported as 0%, the “%Inh” value [2] is reported as 54% and the “%Inh” value [3] is reported as 27%. For the same molecule, the “%Inh” value [4] was 14%, the “%Inh” value [5] was 37% and the “%Inh” value [6] was 27%. The “%Inh” value [7] was 12%, the “%Inh” value [8] was 48% and the “%Inh” value [9] was 15%. For the same molecule, the “%Inh” value [10] was 60%, the “%Inh” value [11] was 0% and the “%Inh” value [12] was 79%. For the same molecule, the “%Inh” value [13] was 0%, the “%Inh” value [14] was 6% and the “%Inh” value [15] was 0%. For the same molecule, the “%Inh” value [16] was 0%, the “%Inh” value [17] was 90.7% and the “%Inh” value [18] was 0%. The “%Inh” value [19] was 93.8% and the “%Inh” value [20, 21] was 26%.
For `COc1cccc2c(-c3ccncc3)c(-c3ccc(F)cc3)nn12` [GW468513], the “%Inh” value [1] was 11%, the “%Inh” value [2] was 0% and the “%Inh” value [3] was 1%. The “%Inh” value [4] was 0%, the “%Inh” value [5] was 13% and the “%Inh” value [6] was 29%. The “%Inh” value [7] was 0%, the “%Inh” value [8] was 22% and the “%Inh” value [9] was 13%. For the same molecule, the “%Inh” value [10] was 5%, the “%Inh” value [11] was 27% and the “%Inh” value [12] was 83%. The “%Inh” value [13] was 18%, the “%Inh” value [14] was 0% and the “%Inh” value [15] was 0%. The “%Inh” value [16] was 38%, the “%Inh” value [17] was 0% and the “%Inh” value [18] was 0%. The “%Inh” value [19] was 4% and the “%Inh” value [20, 21] was 3%.
For `COc1ccc(C2=C(Nc3cccc(O)c3)C(=O)NC2=O)cc1` [SB-390766], the “%Inh” value [1] was 0%, the “%Inh” value [2] was 0% and the “%Inh” value [3] was 0%. For the same molecule, the “%Inh” value [4] was 27%, the “%Inh” value [5] was 0% and the “%Inh” value [6] was 5%. The “%Inh” value [7] was 0%, the “%Inh” value [8] was 0% and the “%Inh” value [9] was 35%. For the same molecule, the “%Inh” value [10] was 11%, the “%Inh” value [11] was 34% and the “%Inh” value [12] was 0%. For the same molecule, the “%Inh” value [13] was 61%, the “%Inh” value [14] was 0% and the “%Inh” value [15] was 0%. For the same molecule, the “%Inh” value [16] was 33%, the “%Inh” value [17] was 0% and the “%Inh” value [18] was 0%. The “%Inh” value [19] was 41% and the “%Inh” value ([20]; 1 µM) was 35%.
In the case of `CCNC(=O)/C=C/c1n[nH]c2cc(Sc3ccccc3C(=O)NC)ccc12`, the “%Inh” value [1] is reported as 79%, the “%Inh” value [2] is reported as 74% and the “%Inh” value [3] is reported as 68%. For the same molecule, the “%Inh” value [4] was 14%, the “%Inh” value [5] was 71% and the “%Inh” value [6] was 99.9%. The “%Inh” value [7] was 26%, the “%Inh” value [8] was 31% and the “%Inh” value [9] was 99.5%. The “%Inh” value [10] was 31%, the “%Inh” value [11] was 0% and the “%Inh” value [12] was 13%. The “%Inh” value [13] was 6%, the “%Inh” value [14] was 14% and the “%Inh” value [15] was 25%. The “%Inh” value [16] was 20%, the “%Inh” value [17] was 0% and the “%Inh” value [18] was 0%. For the same molecule, the “%Inh” value [19] was 18% and the “%Inh” value [20, 21] was 29%.
In the case of `COC(=O)Nc1nc2ccc(Oc3ccc(NC(=O)Nc4cc(C(F)(F)F)ccc4F)cc3)cc2[nH]1.Cl` [GW654607], the “%Inh” value [1] is reported as 26%, the “%Inh” value [2] is reported as 63% and the “%Inh” value [3] is reported as 11%. For the same molecule, the “%Inh” value [4] was 17%, the “%Inh” value [5] was 12% and the “%Inh” value [6] was 99.6%. The “%Inh” value [7] was 27%, the “%Inh” value [8] was 99% and the “%Inh” value [9] was 99.9%. The “%Inh” value [10] was 94.7%, the “%Inh” value [11] was 54% and the “%Inh” value [12] was 0%. For the same molecule, the “%Inh” value [13] was 6%, the “%Inh” value [14] was 0% and the “%Inh” value [15] was 0%. The “%Inh” value [16] was 0%, the “%Inh” value [17] was 11% and the “%Inh” value [18] was 0%. For the same molecule, the “%Inh” value [19] was 4% and the “%Inh” value [20, 21] was 9%.
